According to PubChem BioAssay (NCI):
This is part of a sample that, as a whole, favours compounds with a hit. Of some 83,000 tested, about 20% had one in any assay.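 Cell lines were cultured in 96-well plates, exposed to a single compound concentration, and assessed for percent growth 48 hours later.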 Activity calls are given as the source filed them. Rule for the calls: active = growth percent below 10; inactive = the rest.

Key:
Test in all cases: NCI-60 one-dose screen, 48 h (100 = growth as untreated, 0 = no growth, -100 = all killed)
Settings in all cases: 10 µM unless noted
[1] = system: SR leukemia
[2] = system: RPMI-8226 leukemia
[3] = system: OVCAR-8 ovarian
[4] = system: OVCAR-5 ovarian
[5] = system: OVCAR-4 ovarian
[6] = system: SK-OV-3 ovarian
[7] = system: IGROV1 ovarian
[8] = system: OVCAR-3 ovarian
[9] = system: HS 578T breast
[10] = system: NCI/ADR-RES ovarian
[11] = system: T-47D breast
[12] = system: BT-549 breast
[13] = system: MDA-MB-435 melanoma
[14] = system: SW-620 colon
[15] = system: MCF7 breast
[16] = system: HCT-116 colon
[17] = system: HCC-2998 colon
[18] = system: KM12 colon

Measured: growth

COc1ccc2c(c1)OC(N)=C(C#N)C2c1ccc(F)cc1 (centres undefined)
inactive: [1] 18.1% | [3] 34.4% | [4] 56.4% | [5] 69% | [6] 16.6% | [7] 53.1% | [8] 16.9% | [9] 18.8% | [10] 26% | [11] 40.7% | [12] 20.1% | [14] 18.6% | [15] 18.1% | [16] 24.9% | [17] 54.5% | [18] 26.4%
active: [2] 6.87% | [13] -4.14%

CO[C@H]1/C=C/C=C/C=C/C[C@H](OC(=O)[C@@H](C)NC(=O)C2CCCCC2)[C@H](C)[C@@H](O)/C(C)=C\CCC2=CC(=O)C=C(NC(=O)C1)C2=O
inactive: [10] 32%
active: [1] 3.26% | [2] -26.5% | [3] -16.2% | [4] 3.19% | [5] -13.9% | [6] -21.3% | [7] 3.97% | [8] -19.9% | [9] -16.2% | [11] -15.1% | [12] -19.6% | [13] -29.1% | [14] 2.69% | [15] -11% | [16] -18.4% | [17] -19.2% | [18] -9.05%

CC(C)(c1ccc(OCC(O)CNCc2ccco2)cc1)c1ccc(OCC(O)CNCc2ccco2)cc1 (centres undefined)
inactive: [1] 31.5% | [2] 64.8% | [3] 92.3% | [4] 101% | [5] 96% | [6] 105% | [7] 86.3% | [8] 83% | [9] 75.7% | [10] 93.2% | [11] 72.4% | [12] 88.7% | [13] 89.5% | [14] 90.3% | [15] 85.4% | [16] 60.2% | [17] 46.6% | [18] 82.6%
